From PubChem BioAssay AID588549 (Broad Institute, 2011)
Screen size: about 360,000 compounds; about 780 (0.22%) were called active. What follows is part of a selection rich in actives, with near analogues and random picks from the rest. Unmarked numbers belong to inactive results. Cut-off read from the data, not from the text of the source: active = inhibition above about 8.5% (passing the limit was not always enough); inconclusive = no clear call, values can overlap the other calls.

Each compound was assayed on Mycobacterium tuberculosis FadD28 fatty-acid-AMP ligase (assay: inhibitors of FadD28 bisubstrate probe binding, primary screen, biochemical, fluorescence polarization, single point (AID 588549)). Conditions: at 12.5 µM, hits give high values.

| SMILES | inhibition |
| --- | --- |
| Cc1ccc(C(O)P(=O)(OC(C)C)c2ccc(N(C)C)cc2)cc1 (centres undefined) | 0.612% |
| N[C@@H](Cc1ccccc1)C(=O)N1CCC(C(=O)NCC(=O)Nc2ccc(F)cc2)CC1 | 0.565% |
| CC(C)(O)C#Cc1ccc(CNC[C@H]2O[C@@H](n3cnc4c(=O)[nH]c(N)nc43)[C@H](O)[C@@H]2O)s1 | -0.925% |
| COc1ccccc1CNC(=O)c1ccc(Cl)c(S(=O)(=O)N2CCCC2)c1 | 1.35% |
| COc1ccc(S(=O)(=O)NC(=O)C2(C)CCN2C(=O)COc2ccc(Cl)cc2)cc1 (centres undefined) | -5.43% |
| O=S(=O)(NCCCCCCNS(=O)(=O)c1c(F)cccc1F)c1ccc2c(c1)OCCO2 | -2.1% |
| CC1CCN(C(=O)c2cc3nc(C4CC4)cc(C(F)(F)F)n3n2)CC1 | -2.25% |
| C/C(=N\Nc1cccc(C(=O)O)c1)c1ccc2c(c1)Nc1ccccc1S2 | 13.8% (active) |
| COCCN(CCOC)c1nc(N)c2c(N)nc3c(c2c1C#N)CC(=O)N3Cc1ccc(Cl)cc1 | 39.6% (active) |
| OC1CN=C2Sc3ccccc3N2C1 (centres undefined) | -1.93% |
| COCCNC(=O)CN(Cc1ccco1)C(=O)CCC(=O)Nc1nccs1 | -3.92% |
| O=C(O)c1[nH]c2ccccc2c1C(c1cccc(O)c1)c1c(C(=O)O)[nH]c2ccccc12 | 28.9% (active) |
| COc1cccc(C2CC(c3cccs3)=NN2C(=O)CSC2=NCCS2)c1OC (centres undefined) | -1.77% |
| COc1cccc(/C=C2\SC(=N)N(c3ccc(F)cc3)C2=O)c1 | -2.96% |
| CCCN(C(=O)c1nc2nccc(C)n2n1)c1c(N)n(Cc2ccccc2)c(=O)[nH]c1=O | 0.906% |
| COc1cc(CCC(=O)Nc2ccncc2Cl)cc(OC)c1OC | -0.965% |
| COc1ccc(C(=O)Nc2ccnn2C2CCN(Cc3ccncc3)CC2)cc1 | -2.54% |
| CCN(CC)C(CNC(=O)CSc1nnnn1-c1cccc(F)c1)c1ccco1 (centres undefined) | -0.979% |
| CCNC(=O)NC(=O)C(C)OC(=O)C1CCN(S(=O)(=O)c2ccccc2F)CC1 (centres undefined) | -0.363% |
| CCCCn1c(N)c(N2CCOCC2)c(=O)n(CC(=O)NCCc2ccccc2)c1=O | 0% |
| COc1ccc(C(=O)NCc2ccc(C)cc2)cc1S(=O)(=O)N1CCCC1 | 28% (active) |
| Cc1ccc(S(=O)(=O)N(C)c2ccc(OCC(=O)OCc3ccc(C#N)cc3)cc2)cc1 | -1.59% |
| COc1cc(C(=S)NCc2ccccc2)cc(Br)c1O | 11% (active) |
| Cc1ccc(-c2csc(NCCc3nc4cc(Cl)c(Cl)cc4n3CCOCCO)n2)cc1 | -0.743% |
